Bioassay records: PubChem BioAssay, National Center for Advancing Translational Sciences (NCATS)
In the library only some 11% were active in any assay of this set; here they are far more common.
IMPase cell inh: qHTS Assay for Identifying the Cell-Membrane Permeable IMPase Inhibitors; Inositol monophosphatase 1 (Rattus norvegicus), P97697; CHO-M1 cells, IP1 accumulation, HTRF TR-FRET ratio; inhibition (IP1 accumulation), % at 46.1 µM; 120,000 tested, under 10 active; AID 901, 2007; active means well fitted curve in the direction sought with a large enough effect in the signal ratio, not every such curve was filed as active; inconclusive means small, poorly fitted or top-dose-only effect, or a change in a side signal; inactive means no such curve, though single readings can be large or run the other way; the % refers to the signal ratio;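 further: cells stimulated with carbachol in lithium chloride buffer; higher means more IMPase inhibition seen as more IP1 and lower FRET ratio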
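Cellular IMPase inhibition is scored as a rise in cytosolic IP1, detected by competitive TR-FRET between d2-labelled IP1 and a europium anti-IP1 antibody. M1-expressing CHO cells were stimulated with carbachol for 30 min at 37C, with lithium (50 mM LiCl) present in the buffer.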
IMPase Li inh: qHTS Assay for Identifying the Cell-Membrane Permeable IMPase Inhibitors: Potentiation with Lithium; AID 1457, 2008; CHO-M1 cells, IP1 TR-FRET (IP-One), carbachol + lithium; actives 0.35% (n = 210,000); Potency, µM (top dose mostly 59.4 µM), actives largely listed as inhibitors;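 further: IP1 builds up when IMPase is blocked and the TR-FRET signal falls; nearly all actives have a fitted effect of over 50% in size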
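Steps: plate 2000 CHO-M1 cells per well and culture 16–30 h; add compound and lithium; incubate 30 min, 37C; add d2-IP1 tracer and Eu cryptate anti-IP1 antibody in lysis buffer; read after 10 min at room temperature.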
ALDH1A1 block: qHTS Assay for Inhibitors of Aldehyde Dehydrogenase 1 (ALDH1A1); Aldehyde dehydrogenase 1A1 (Homo sapiens), P00352; Purified ALDH1A1, NADH fluorescence, propionaldehyde substrate; Potency, µM (titrated, usually from 75.3 µM), most hits filed as inhibitors; actives 7.3% (n = 220,000); AID 1030, 2008; active means well fitted inhibition curve with a large enough effect, not every such curve was filed as active; inconclusive means small, poorly fitted or top-dose-only effect, or another doubt; inactive means no such curve, though single readings can be large or run the other way
NPSR antag: qHTS Assay for Antagonists of the Neuropeptide S Receptor: cAMP Signal Transduction; Q6W5P4; CHO-NPSR cells, cAMP TR-FRET, antagonist mode; Potency, µM (titrated, usually from 38.3 µM), hits mostly inhibitors; actives 1% (n = 220,000); AID 1461, 2008; further: nearly all actives have a fitted effect of over 50% in size
Target sequence (Q6W5P4 whole entry, looked up): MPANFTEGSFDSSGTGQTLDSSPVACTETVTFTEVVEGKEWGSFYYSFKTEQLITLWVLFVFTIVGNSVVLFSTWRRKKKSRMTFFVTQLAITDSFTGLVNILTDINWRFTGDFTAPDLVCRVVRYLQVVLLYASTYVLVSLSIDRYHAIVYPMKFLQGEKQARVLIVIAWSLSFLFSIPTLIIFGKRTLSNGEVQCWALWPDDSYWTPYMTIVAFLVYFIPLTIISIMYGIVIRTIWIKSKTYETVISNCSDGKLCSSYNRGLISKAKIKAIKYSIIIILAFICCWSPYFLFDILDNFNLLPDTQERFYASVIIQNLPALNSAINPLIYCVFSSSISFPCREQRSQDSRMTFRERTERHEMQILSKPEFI
HPGD inh: qHTS Assay for Inhibitors of HPGD (15-Hydroxyprostaglandin Dehydrogenase) | 15-hydroxyprostaglandin dehydrogenase [NAD(+)] (Homo sapiens), P15428 | purified HPGD, NADH fluorescence kinetic, PGE2 substrate | Potency, µM, hits mostly inhibitors | actives 4.3% (n = 150,000) | AID 894, 2007; active means well fitted inhibition curve with a large enough effect, not every such curve was filed as active; inconclusive means small, poorly fitted or top-dose-only effect, or another doubt; inactive means no such curve, though single readings can be large or run the other way
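20 nM HPGD preincubated 15 min at room temperature with compound in 50 mM Tris-HCl pH 8, 0.01% Tween 20. Started with 1 mM NAD+ and 30 uM prostaglandin E2; NADH fluorescence (360/450 nm) read 5 times over 30-s intervals, last minus first.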
PNC inhibitor: High Content Assay for Compounds that inhibit the Assembly of the Perinucleolar Compartment. AID 2417, 2010. PC3M PTB-GFP, PNC prevalence imaging, 16 h; hits give low values. activity change (PNC), negative = inhibition, % at 10 µM. actives 3.1% (n = 140,000);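 active means readout at or below -70, meaning at least 70% loss of cells showing the perinucleolar compartment, a nuclear body marking cancer cells; inconclusive means readout between -30 and a set limit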
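Compounds are pinned in duplicate onto adhered PC3M cells stably expressing GFP-tagged PTB and incubated 16 h at 37 C. Cells are then fixed, nuclei stained with Hoechst, and PNC-positive cells counted.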
A number is an active result; i = inactive; ? = inconclusive; nt = not tested or not shown; [ ] = remark or other dose. Unless noted, the call rests on the fitted dose curve; in most records, active means well fitted curve in the direction sought with a large enough effect; inconclusive means small, poorly fitted or top-dose-only effect, or another doubt; inactive means no such curve, though single readings can be large; an effect the other way counts as inactive or inconclusive.

SMILES	IMPase cell inh	IMPase Li inh	ALDH1A1 block	NPSR antag	HPGD inh	PNC inhibitor
Cn1c(=O)c2c(nc(NCc3ccc4c(c3)OCO4)n2Cc2ccccc2)n(C)c1=O	i	i	?	i	i	i
Cc1nc(NC(N)=S)sc1C(=O)Nc1ccccc1	i	i	?	i	i	i
C=CCOC(=O)C1=C(C)NC(SC)=C(C#N)C1c1cccs1 (stereo not drawn)	i	i	?	i	i	i
Cc1ccc(S(=O)(=O)N2CCC(C(=O)O)CC2)cc1C(=O)O	i	i	i	i	i	?
COCCN(C(=O)C(=O)NC1CCCC1)C(C(=O)NC1CCCC1)c1ccccc1F (stereo not drawn)	nt	i	i	i	nt	nt
C/C(=N\Nc1cccc(C(F)(F)F)c1)c1ccc(O)cc1	nt	i	20µM	i	nt	nt
O=[N+]([O-])c1ccc(Nc2nc(NCCO)nc(N3CCCC3)n2)cc1	nt	i	1.6µM	i	nt	nt
Nc1nc(SCc2ccc(Cl)c(Cl)c2)n[nH]1	nt	i	i	i	i	i
COC(=O)C(CCSC)NC(=O)c1cc2c(n(-c3ccccc3)c1=O)CC(C)(C)CC2=O (stereo not drawn)	i	i	28µM	i	i	i
S=C(NC1CCCC1)N1CCN(c2ccccn2)CC1	i	i	i	i	i	i
O=c1[nH]nc(N/N=C/c2ccc(Cl)cc2Cl)c(=O)[nH]1	nt	nt	nt	i	nt	nt
CC(C)OC(=O)c1nnc(Cc2ccc(F)cc2)o1	i	i	i	?	i	i
Cc1cccc(C(c2c(C)nn(-c3ccccc3)c2N)c2c(C)nn(-c3ccccc3)c2N)c1	i	i	i	i	i	i
CCOC(=O)c1ccc(CC(=O)c2ccc(O)cc2O)o1	i	i	?	i	i	?
CCN1C(=O)/C(=C2/C=CC=CN2C)OC1=S	?	i	?	i	i	?
O=C(N/N=C/c1ccccc1O)c1cccc(C(F)(F)F)c1	nt	i	i	i	i	-94
Cc1cc(C)nc(SCCN2CCOCC2)n1	i	i	i	i	i	i
COc1ccc2cc(/C=C3\SC(=S)NC3=O)c(N3CCOCC3)nc2c1	nt	i	i	i	20µM	?
CCC(=O)n1nc(-c2ccc(OC)cc2)nc1NCc1cccs1	nt	i	i	i	nt	nt
CCCC(=Nc1ccccc1)C1=C(O)C(C(=O)OC)C(C)(C)CC1=O (stereo not drawn)	i	i	?	i	i	i
CC(C)(C)C(=O)N1CCc2cc(-c3csc(N)n3)ccc21	i	i	i	i	i	i
C=CCSc1nnc(NC(=O)COc2ccccc2)s1	nt	i	i	i	nt	nt
Cn1c(CCNC(=O)C2CCCCC2)nc2cc(NC(=O)c3cccs3)ccc21	nt	i	i	i	nt	nt
S=C(NCc1ccco1)Nc1ccc(Cl)cc1	nt	i	?	i	18µM	i
COCC(=O)n1cc(C(=O)OC)c2ccccc21	i	i	i	i	i	?
SMILES	IMPase cell inh	IMPase Li inh	ALDH1A1 block	NPSR antag	HPGD inh	PNC inhibitor
O=C(CSc1nc2ncccc2[nH]1)c1cccc([N+](=O)[O-])c1	i	i	8.91µM	i	?	-112.6
CCC(C)NC(=O)[C@H](CSCc1ccccc1)N1Cc2ccccc2C1=O (stereo partly drawn)	nt	i	i	i	i	-82
COc1cc(C2NC(=O)NC(O)(C(F)(F)F)C2C(=O)c2cccs2)ccc1O (stereo not drawn)	i	i	22.4µM	i	i	i
[N-]=[N+]=CC(=O)CC(c1ccccc1)N1C(=O)c2ccccc2C1=O (stereo not drawn)	i	i	?	i	i	?
COc1cc(N=c2ssnc2Cl)cc(OC)c1OC	i	i	2.8µM	?	2.2µM	?
[O-]/[N+](=C\c1ccncc1)c1ccccc1	i	i	15µM	i	i	i
Fc1ccccc1-n1cn[nH]c1=S	nt	i	i	i	nt	nt
CCOc1cc(CNc2ccc(O)cc2)cc(Br)c1OCc1ccccc1F	i[1.84 µM]	i	28µM	?	i	?
CC(=O)OC[C@@H]1O[C@H](C/C=N\O[C@@H](C)c2cn([C@H](CO)Cc3ccccc3)nn2)C=C[C@@H]1OC(C)=O	nt	nt	i[13.5 µM]	nt	nt	nt
